Morphology score and SARS-CoV-2 infection rate data for 31 compounds are collected here from the supplement of paper PMC13380429.

Assay [1] deals with Vero E6 infected with SARS-CoV-2. Description: morphology score (similarity to uninfected cells); higher = more like uninfected cells. The settings on record: 24 h.
Assay [2] has the same test system. Description: SARS-CoV-2 infection rate relative to infected DMSO; higher = more infection, active = 60 or less. The conditions noted are these: 24 h.

In assay [1], `CCN(CC)CCOc1ccc2c(c1)C(=O)c1cc(OCCN(CC)CC)ccc1-2` [tilorone] (0.833333 µM) yielded a morphology score of 0.187. Moreover, the SARS-CoV-2 infection rate in assay [2] was 105% (inactive).
On to `Cc1c(F)cc(C(=O)NC2CC2)cc1-c1c(F)cn2c(C(C)(C)C)nnc2c1F` (10 µM), for which the morphology score in assay [1] is -0.202. In addition, the SARS-CoV-2 infection rate in assay [2] was 108% (inactive).
The like results for `CN(C)c1ccc2nc3ccc(=[N+](C)C)cc-3sc2c1` [methylene-blue] (0.833333 µM) were, in that order, 0.152 and 104% (inactive).
In assay [1], `OCc1cncc(F)c1` [5-fluoro-3-pyridyl-methanol] (10 µM) gave a morphology score of 0.135. Moreover, the SARS-CoV-2 infection rate in assay [2] is 102% (inactive).
Take `CN(C)CC[C@@](O)(c1ccccc1)c1ccccc1Cl` [clofedanol] (10 µM): the morphology score in assay [1] is -0.0705. In assay [2], the SARS-CoV-2 infection rate is 110% (inactive).
For the compound `COC(=O)CCC(=O)CN` [methyl-aminolevulinate] (10 µM), in assay [1], the morphology score came to 0.118. Further, the SARS-CoV-2 infection rate in assay [2] is 90% (inactive).
`Cc1cn([C@H]2C[C@H](N=[N+]=[N-])[C@@H](CO)O2)c(=O)[nH]c1=O` [zidovudine] (10 µM) gave a morphology score in assay [1] of -0.144. For the same compound, the SARS-CoV-2 infection rate in assay [2] was 108% (inactive).
Regarding `COc1cccc(-c2cc(F)ccc2[C@H]2Cc3nc(N)nc(C)c3C(=O)N2)n1` (0.833333 µM), the morphology score in assay [1] came to 0.125. The SARS-CoV-2 infection rate in assay [2] is 99% (inactive).
Regarding `COc1ccn2ncc(-c3nc4[nH]nc(NC(=O)c5ccc(F)cc5)c4cc3F)c2c1` (10 µM), the morphology score in assay [1] came to 0.00883. For the same compound, in assay [2], the SARS-CoV-2 infection rate is 111% (inactive).
On the same counts, the results for `CCN(CC)CCO[C@H]1CC[C@@]2(C)C(=CC[C@@H]3[C@@H]2CC[C@]2(C)C(=O)CC[C@@H]32)C1` (0.833333 µM) are 0.234 and 84% (inactive).
The like results for `O=C(O)c1cnn(-c2nc3cc(OC(F)(F)F)c(Cl)cc3[nH]2)c1` (10 µM) were, in that order, 0.316 and 88.5% (inactive).
The like results for `CC(=O)CC(c1ccccc1)c1c(O)c2ccccc2oc1=O` (configuration not stated) [warfarin] (10 µM) were, in that order, -0.0329 and 106% (inactive).
Compound `COc1ccccc1C(=O)Nc1cccc(NC(=O)c2cccc(C)c2)c1` (10 µM) displayed a morphology score in assay [1] of 0.257. The SARS-CoV-2 infection rate in assay [2] was 96.5% (inactive).
The like results for `COc1cc(C(=S)N2CCOCC2)ccc1O` [vanitiolide] (10 µM) were, in that order, 0.152 and 102% (inactive).
In the case of `COc1nccc(-c2c(-c3ccc(F)cc3)ncn2[C@H]2CC[C@H](O)CC2)n1` (10 µM), in assay [1], the morphology score is 0.396. Also, the SARS-CoV-2 infection rate in assay [2] is 85% (inactive).
On the same counts, the results for `CN(C(=O)Cc1ccc(Cl)c(Cl)c1)[C@H](CN1CCCC1)c1ccccc1` (10 µM) are 0.793 and 21.5% (active).
`Cn1c(=O)cc(N2CCC[C@@H](N)C2)n(Cc2cc(F)ccc2C#N)c1=O` [trelagliptin] (10 µM) displayed a morphology score in assay [1] of 0.194. Moreover, the SARS-CoV-2 infection rate in assay [2] was 99% (inactive).
For the compound `CC(N)CCCC(C)(C)O` (configuration not stated) [heptaminol] (10 µM), the morphology score in assay [1] is -0.15. The SARS-CoV-2 infection rate in assay [2] is 111% (inactive).
The like results for `Cc1cc(-c2cc(OC(=O)c3ccccc3)ccc2Cl)cc2nnc(Nc3ccc(OCCN4CCCC4)cc3)nc12` (10 µM) were, in that order, -0.0439 and 114% (inactive).
On the same counts, the results for `O=C1C(=C(O)/C=C/c2ccc(O)cc2)C(=O)[C@@](O)([C@@H]2O[C@H](CO)[C@@H](O)[C@H](O)[C@H]2O)C(=O)[C@H]1[C@@H]1O[C@H](CO)[C@@H](O)[C@H](O)[C@H]1O` (10 µM) are 0.0573 and 104% (inactive).
The like results for `CC(C)NC(=O)COc1cccc(-c2nc(Nc3ccc4[nH]ncc4c3)c3ccccc3n2)c1` (0.833333 µM) were, in that order, -0.0169 and 106% (inactive).
Regarding `CNCCCCOc1ccccc1Cc1ccccc1` [bifemelane] (10 µM), the morphology score in assay [1] was determined as 0.517. The SARS-CoV-2 infection rate in assay [2] is 65% (inactive).
In the case of `NCCCCN=C(N)N` [agmatine] (10 µM), the morphology score in assay [1] came out at 0.0302. Also, the SARS-CoV-2 infection rate in assay [2] is 106% (inactive).
With `COCCN1CCN(Cc2ccc(-c3n[nH]c4c3C(=O)c3c(NC(=O)NN5CCOCC5)cccc3-4)cc2)CC1` (10 µM), the morphology score in assay [1] was -0.35. The SARS-CoV-2 infection rate in assay [2] was 117% (inactive).
On to `COc1cc(C(=O)N(CC[C@H]2CCCN2C)C/C(C)=C/c2ccccc2F)cc(OC)c1OC` (racemic) (10 µM), for which the morphology score in assay [1] amounted to 0.055. Further, the SARS-CoV-2 infection rate in assay [2] was 108% (inactive).
The like results for `O=C1OC(OC(=O)c2cccnc2Nc2cccc(C(F)(F)F)c2)c2ccccc21` (configuration not stated) [talniflumate] (10 µM) were, in that order, -0.0899 and 108% (inactive).
On the same counts, the results for `Cc1cc(C)n(-c2cccc([C@H](CC(=O)O)CN3CC[C@@H](CCc4ccc5c(n4)NCCC5)C3)c2)n1` [integrin-antagonist-1] (10 µM) are -0.102 and 111% (inactive).
In turn, `CCC[C@@]1(CCc2ccccc2)CC(O)=C([C@H](CC)c2cccc(NS(=O)(=O)c3ccc(C(F)(F)F)cn3)c2)C(=O)O1` [tipranavir] (10 µM) returned a morphology score in assay [1] of 0.183. In addition, in assay [2], the SARS-CoV-2 infection rate is 94.5% (inactive).
As for `CCCc1nc(C(C)(C)O)c(C(=O)OCc2oc(=O)oc2C)n1Cc1ccc(-c2ccccc2-c2nnn[nH]2)cc1` [olmesartan-medoxomil] (10 µM), the morphology score in assay [1] is -0.0296. The SARS-CoV-2 infection rate in assay [2] is 116% (inactive).
`Cc1oc2nc3c(c(NC(=O)CN4CCCC4=O)c2c1C)CCCC3` (10 µM): the morphology score in assay [1] came to 0.0552. In addition, in assay [2], the SARS-CoV-2 infection rate is 103% (inactive).
On the same counts, the results for `CC[N+]1(C)CCCC(OC(=O)C(O)(c2ccccc2)c2ccccc2)C1` (configuration not stated) [pipenzolate] (10 µM) are 0.153 and 98% (inactive).
